How the values were obtained:
Assay type in all cases: functional
[1] = system: Plasmodium falciparum; experiment: GSK_TCMDC: Inhibition of Plasmodium falciparum 3D7 in whole red blood cells, using parasite LDH activity as an index of growth. Test compounds present at 2uM
[2] = system: Plasmodium falciparum; experiment: GSK_TCMDC: Inhibition of Plasmodium falciparum Dd2 in whole red blood cells, using parasite LDH activity as an index of growth. Test compounds present at 2uM
[3] = system: HepG2; experiment: GSK_TCMDC: Percent inhibition of human HepG2 cell line. Test compounds present at 10uM.

Structure (SMILES)	Inhibition [1] [%]	Inhibition [2] [%]	Inhibition [3] [%]
O=C(c1cc(C(=O)Nc2ccc(F)cc2)c(=O)n(-c2ccc(F)cc2)c1)c1cc(Cl)ccc1O	100	98	13
Cc1cc(N)c2cc(NC(=O)c3cccc4ccccc34)ccc2n1.Cl	98	13	18
Cc1cc(-c2cccc(CNCc3ccccc3)c2)ccc1S(=O)(=O)NCCN1CCCC1.O=C(O)C(F)(F)F	98	58	40
O=C(/C=C/c1ccc(Cl)c(Cl)c1)N1CCC(NCc2c[nH]c3ccccc23)CC1	94	4	36
COc1ccc2nc(Nc3nc(-c4ccccn4)cs3)sc2c1	93	94	40
CCn1c(-c2cc(C)on2)nc2cnc(Oc3ccc(C(=O)N4CC(=O)N(C)C4C(C)(C)C)cc3)cc21 (stereo not drawn)	81	57	44
CC(C)(C)C(=O)Nc1c(-c2cc(=O)oc3cc4c(cc23)CCC4)oc2ccccc12	100	100	0
COc1ccc2ncc(F)c(CCN3CC[C@@H](CNCc4cc5c(cn4)OCS5)C3)c2n1.Cl	98	29	3
CO/C(=C\C=C\c1cc2cc(Cl)c(Cl)cc2[nH]1)C(=O)NCCCN1CCN(c2cccc(OCC(=O)Nc3ccccc3)c2)CC1	100	81	49
Cc1nc(N)nc(N)c1CCCOc1cccc(Cl)c1	96	0	16
CC(C)CCNC(=N)Nc1ccc(OCCCOc2ccc(NC(=N)NCCC(C)C)cc2)cc1	100	95	0
